Source: PubChem BioAssay
Activity calls are given as the source filed them.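 Rule for the calls: active = compound whose remaining NAD level is above about 45 nM (limit read from the data); inactive = the rest.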 Peptide text beside a SMILES is read from it.

What follows are compounds tested against NAD(+) hydrolase SARM1 (Homo sapiens) (UniProt Q6SZW1) (assay: blocking NAD cleavage by SARM1 SAM-TIR – cell lysate, NAD-Glo luminescence (AID 1508614;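 note: higher remaining NAD means stronger inhibition of SARM1 NADase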)). Details: SAM-TIR HEK293T lysate NADase, at 1 µM, stronger effect = higher value.
Sequence of NAD(+) hydrolase SARM1 (Homo sapiens) (Q6SZW1 whole entry, looked up): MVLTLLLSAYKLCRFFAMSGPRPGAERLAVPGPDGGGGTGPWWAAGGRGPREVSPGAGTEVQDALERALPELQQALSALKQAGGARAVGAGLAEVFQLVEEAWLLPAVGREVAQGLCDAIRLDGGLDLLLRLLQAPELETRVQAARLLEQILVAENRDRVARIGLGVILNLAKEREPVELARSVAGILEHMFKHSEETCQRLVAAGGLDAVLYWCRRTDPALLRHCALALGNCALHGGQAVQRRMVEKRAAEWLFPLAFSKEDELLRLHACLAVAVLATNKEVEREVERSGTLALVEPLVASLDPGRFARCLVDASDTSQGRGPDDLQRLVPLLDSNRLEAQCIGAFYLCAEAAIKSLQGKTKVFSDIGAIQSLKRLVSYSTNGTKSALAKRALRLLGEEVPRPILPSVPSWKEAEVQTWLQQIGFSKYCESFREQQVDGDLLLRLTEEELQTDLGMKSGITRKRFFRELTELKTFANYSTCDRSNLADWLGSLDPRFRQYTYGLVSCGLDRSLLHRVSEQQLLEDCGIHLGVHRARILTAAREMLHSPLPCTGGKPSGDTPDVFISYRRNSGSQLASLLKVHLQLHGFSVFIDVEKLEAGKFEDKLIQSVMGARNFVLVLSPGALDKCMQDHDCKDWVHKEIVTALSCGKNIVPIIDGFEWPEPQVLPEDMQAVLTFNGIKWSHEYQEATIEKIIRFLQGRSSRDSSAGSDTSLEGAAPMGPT

Remaining NAD, inactive:
CCOC(=O)c1ccc(N)cc1 10 nM
O=C1c2cccc(O)c2C(=O)c2c(O)cccc21 10 nM
O=C1c2ccccc2C(=O)C1c1ccccc1 10 nM
CCn1cc(C(=O)O)c(=O)c2cnc(N3CCCC3)nc21 10 nM
CCN(CC)CCNC(=O)c1cc(Br)c(N)cc1OC 10 nM
CC(=O)Nc1ccc(S(=O)(=O)Nc2ccc([N+](=O)[O-])cc2)cc1 10 nM
COc1ccc(CN(CCN(C)C)c2ncccn2)cc1 10 nM
CC(Cc1cccc(C(F)(F)F)c1)NCCOC(=O)c1ccccc1 (centres undefined) 10 nM
CC(=O)Oc1cccc(O)c1 10 nM
CC(C)N=C(N)/N=C(\N)Nc1ccc(Cl)cc1 10 nM
Nc1cc(-c2ccncc2)c[nH]c1=O 10 nM
OCC(O)CN1CCN(c2ccccc2)CC1 (centres undefined) 10 nM
Oc1c(I)cc(I)c2cccnc12 10 nM
O=C(O)c1cc(=O)c2ccccc2o1 10 nM
O=C1C(O)=C(O)C(=O)C(O)=C1O 10 nM
Cc1cc(=O)n(-c2ccccc2)n1C 10 nM
CCCCCCOc1ccccc1C(N)=O 10 nM
NC(=O)c1ccccc1O 10 nM
Cc1cc(-c2ccccc2)nnc1NCCN1CCOCC1 10 nM
CCCCOc1ccc(CC(=O)NO)cc1 10 nM
CCN(CC)CCNc1ccc(CO)c2sc3ccccc3c(=O)c12 10 nM
CCOc1ccc(Cc2nccc3cc(OCC)c(OCC)cc23)cc1OCC 10 nM
NC(N)=NCCN1CCCCCCC1 10 nM
COc1cccc(OC)c1C(=O)N[C@@H]1C(=O)N2[C@@H]1SC(C)(C)[C@@H]2C(=O)O 10 nM
O=C(CCBr)N1CCN(C(=O)CCBr)CC1 10 nM
Oc1c(Cl)cc(Cl)cc1Sc1cc(Cl)cc(Cl)c1O 10 nM
O=C(O)c1cc(O)c(O)c(O)c1 10 nM
COc1ccc(C(=O)c2ccccc2O)c(O)c1 10 nM
Cc1c(C(N)=O)cc([N+](=O)[O-])cc1[N+](=O)[O-] 10 nM
NS(=O)(=O)c1cc2c(cc1Cl)NC(CSCc1ccccc1)=NS2(=O)=O 10 nM
CCN1CCCC(OC(=O)C(c2ccccc2)c2ccccc2)C1 (centres undefined) 10 nM
CC(=O)OCC(=O)[C@@]1(O)[C@H](OC(C)=O)C[C@H]2[C@@H]3CCC4=CC(=O)C=C[C@]4(C)[C@@]3(F)[C@@H](O)C[C@@]21C 10 nM
Nc1ncnc2c1ncn2[C@@H]1O[C@H](CO)[C@@H](O)[C@H]1O 10 nM
CO[C@@]1(NC(=O)C(C(=O)O)c2ccc(O)cc2)C(=O)N2C(C(=O)O)=C(CSc3nnnn3C)CO[C@@H]21 (some centres undefined) 10 nM
OC(CCN1CCCCC1)(c1ccccc1)c1ccccc1 10 nM
CC(=O)NCCCCCC(=O)O 10 nM
CC1(C)OC(=O)NC1=O 10 nM
CCCCC(CC)CN1CN(CC(CC)CCCC)CC(C)(N)C1 (centres undefined) 10 nM
COC(=O)[C@H](Cc1ccccc1)NC(=O)[C@@H](N)CC(=O)O (H-Asp-Phe-OMe) 10 nM
